Test results from the supplement of paper PMC10338343.
± gives the standard deviation.
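Further: 1 nM active piRISC with 0.1 nM target library at 33 °C single turnover.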

Each sequence was assayed on MILI (PIWIL2) piRISC loaded with L1MC piRNA (26 nt) (assay: pre-steady-state target cleavage rate (min^-1); guide: L1MC piRNA 5'p-UAACUAAAUACUAUGCAAGCUGUAGG; MIWI and MILI are mouse PIWI proteins and EfPiwi is from a freshwater sponge; tags in brackets are library labels; higher = faster piRNA-guided slicing of the target). Conditions: auxiliary factor: 500 nM mouse GTSF1.
In short: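 The pre-steady-state cleavage rate was calculated from a burst-and-steady-state fit. Data came from Cleave-'n-Seq, in which […] transcribed, DNA-blocked target RNA library was mixed with 1 nM active affinity-purified piRISC carrying one synthetic guide, with or without 500 nM GTSF1 partner protein, in HEPES–potassium acetate buffer at 33 °C for 0–8 or 0–960 min. Uncleaved targets were sequenced and normalised to depth and to weakly complementary targets, three trials were pooled, and k3 was capped at 0.0001 min^-1.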
With UCCUGGAUCACCUUGCAUAGUAUUUUGUUA the “pre-steady-state target cleavage rate” value was 0.11 ± 0.027.
With UCCUGGAUGUCGAAGCAUAGUAUUUAUGUUA the “pre-steady-state target cleavage rate” value was 0.022 ± 0.0065.
UCCUGGAACAGCUUGCAUAGUAUUUUGAUA was tested, and the “pre-steady-state target cleavage rate” value was 0.0833 ± 0.019.
For UCCUGGUAGAGCUUGCAUAGAAUUUAGUUA, the “pre-steady-state target cleavage rate” value was 0.0311 ± 0.0054.
In the case of UCCUGGAUGUCGAACGUAACUAUAUAGUUA, the “pre-steady-state target cleavage rate” value is reported as < 0.0001.
UCCUGGUACAGCUUGCAUUGUAUUUACUUA was tested, and the “pre-steady-state target cleavage rate” value was 0.05 ± 0.015.
For “UCCUGGAUGUCGAACGAUAGUAUUUAGUAA [g3:g14:cont:t1A]”, the “pre-steady-state target cleavage rate” value was < 0.0001.
UCCUGGAUCAGCUUGGAUAGUAUUUACUUA was tested, and the “pre-steady-state target cleavage rate” value was 0.107 ± 0.026.
For UCCUGGAUGUCCUUGCAUUGAAUUUAGUUA, the “pre-steady-state target cleavage rate” value was 0.00493 ± 0.0046.
With UCCUGGUACAGCUACGAUAGUAUUUAGUAA the “pre-steady-state target cleavage rate” value was 0.183 ± 0.034.
With UCCUGGUACAGCUUGCUUAGUAUUUUCAAA the “pre-steady-state target cleavage rate” value was 0.0244 ± 0.0078.
With UCCUGCUACACGAUGCAUAGUAUUUAGAAA the “pre-steady-state target cleavage rate” value was 0.183 ± 0.042.
For UCCUGGAUGUGCUUGCAUACUAUUUAGUAA, the “pre-steady-state target cleavage rate” value was 0.00943 ± 0.0038.
UCCUGGAUGUCCUUGCAUUGUAUUUAGUAA was tested, and the “pre-steady-state target cleavage rate” value was 0.0421 ± 0.015.
In the case of UCCUGGAUCAGGAAGCAUAGUAUUUACAAA, the “pre-steady-state target cleavage rate” value is reported as 0.00413 ± 0.0036.
For UCCUCCUACAGCUUGCAAUGUAUUUUCAAA, the “pre-steady-state target cleavage rate” value was 0.0219 ± 0.0065.
With UCCUGGAUGUCGAUGCAUAGUUUUAAGUUA the “pre-steady-state target cleavage rate” value was 0.00654 ± 0.0039.
In the case of UCCUCCUACAGCUUGCAUAGUUAAUACAAA, the “pre-steady-state target cleavage rate” value is reported as 0.014 ± 0.0056.
UCCUGGUACAGCUUGCAUAGUUUUAGUUA was tested, and the “pre-steady-state target cleavage rate” value was 0.00982 ± 0.0052.
For UCCUGGAUGUCCUUGCAUAGUAUUUACUUA, the “pre-steady-state target cleavage rate” value was 0.0499 ± 0.013.
For UCCUGGAACAGCUUGCUUAGUAUUUAGAAA, the “pre-steady-state target cleavage rate” value was 0.142 ± 0.029.
In the case of UCCUGGAACAGCUUGCAUAGUAUUAUCUUA, the “pre-steady-state target cleavage rate” value is reported as 0.0578 ± 0.015.
With UCCUGGAACAGGAAGCAUAGUAUUUAGAAA the “pre-steady-state target cleavage rate” value was 0.049 ± 0.011.
With UCCUGGAACAGCUUGCAAAGUAUUUUCAAA the “pre-steady-state target cleavage rate” value was 0.0111 ± 0.0049.
